Laboratory results published in PubChem BioAssay (EPA / NIEHS).
Records with an inconclusive call do not appear. Calls of active or inactive are those of the source. Rule for the calls, unless noted: active = hit-call score of the fitted dose curve at least 0.9, where 1 is the maximum; inconclusive = response in the unintended direction; inactive = score below 0.9.

Key:
[1] = target: Oxysterols receptor LXR-alpha (Homo sapiens) (UniProt Q13133); assay: ATG_LXRa_TRANS: Attagene TRANS-FACTORIAL HepG2 Assay for human Liver X Receptor alpha (LXRa) (AID 2282980); settings: HepG2 Attagene TRANS reporter, LXRa transactivation
Outline: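 Transient HepG2 transfectants, 24 h dosing, RT-PCR/CE mRNA reporter quantitation; gain-of-signal vs DMSO.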

[2] = ATG_M_32_TRANS: Attagene TRANS-FACTORIAL HepG2 Assay for M32 Transcription Factor (Internal Marker) (AID 2282984); settings: HepG2 Attagene TRANS M32 internal marker reporter;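 note: transcript level of a background control reporter unit measured by RT-PCR and capillary electrophoresis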
Outline: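 Fluorescence-detected mRNA induction, HepG2 liver cells, 24 h after dosing. Multiple GAL4-UAS reporter units introduced by transient transfection; background-control endpoint analysed for gain of signal against DMSO.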

[3] = target: Transcriptional activator Myb (Homo sapiens) (UniProt P10242); assay: ATG_Myb_CIS: Attagene CIS-FACTORIAL HepG2 Assay for human Myeloblastosis (Myb) Proto-Oncogene Transcription Factor (AID 2282986; active = hit-call score of the fitted dose curve at least 0.9, where 1 is the maximum; inactive = score below 0.9); settings: HepG2 Attagene CIS-FACTORIAL Myb reporter transcription; actives raise or lower the signal
Outline: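 In this HepG2 transient-transfection format, cis-regulated reporter mRNA is quantified 24 h post-dosing by RT-PCR with capillary electrophoresis, fitted bidirectionally to DMSO baseline.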

[4] = target: Nuclear respiratory factor 1 (Homo sapiens) (UniProt Q16656); assay: ATG_NRF1_CIS: Attagene CIS-FACTORIAL HepG2 Assay for human Nuclear Respiratory Factor 1 (NRF1) Orphan Gene (AID 2282987; active = hit-call score of the fitted dose curve at least 0.9, where 1 is the maximum; inactive = score below 0.9); settings: HepG2 NRF1 cis-element reporter, Attagene multiplex; actives raise or lower the signal
Outline: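 Using DMSO as baseline, gain- or loss-of-signal was fitted for reporter mRNA levels in HepG2 cells transiently transfected with cis-regulated reporter units. Samples were taken 24 h after dosing and read by RT-PCR with capillary electrophoresis.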

[5] = ATG_NFI_CIS: Attagene CIS-FACTORIAL HepG2 Assay for human Nuclear Factor I (NFI) (AID 2282989; active = hit-call score of the fitted dose curve at least 0.9, where 1 is the maximum; inactive = score below 0.9); settings: HepG2 cis-regulatory reporter, NFI response element transcription; actives raise or lower the signal
Outline: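 Endogenous TF activity in HepG2 cells transiently transfected with cis-element-driven multiplexed reporter units, read 24 h after dosing. Reporter mRNA quantified by RT-PCR, 6-FAM labelling, HpaI digestion and capillary electrophoresis; bidirectional fit versus DMSO.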

[6] = target: Hepatocyte nuclear factor 4-alpha (Homo sapiens) (UniProt P41235); assay: ATG_HNF4a_TRANS: Attagene TRANS-FACTORIAL HepG2 Assay for human Hepatocyte Nuclear Factor 4 alpha (HNF4a) (AID 2282982); settings: HepG2 HNF4a transactivation reporter, mRNA readout
Outline: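 Using HepG2 liver cells transfected with GAL4-UAS reporter units, chemical-induced mRNA increases were assessed after 24 hours. Fluorescent RT-PCR fragments were separated by capillary electrophoresis and compared with DMSO negative controls.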

[7] = target: Nuclear receptor subfamily 4 group A member 2 (Homo sapiens) (UniProt P43354); assay: ATG_NURR1_TRANS: Attagene TRANS-FACTORIAL HepG2 Assay for human Nuclear Receptor Related Protein 1 (NURR1) (AID 2282985); settings: HepG2 Attagene TRANS reporter, mRNA readout
Outline: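 Chimeric NR-Gal4 proteins were expressed in human HepG2 cells bearing GAL4-UAS reporter units, and induced reporter mRNA was quantified 24 h post-dosing by RT-PCR and capillary electrophoresis.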

[8] = target: Oxysterols receptor LXR-beta (Homo sapiens) (UniProt P55055); assay: ATG_LXRb_TRANS: Attagene TRANS-FACTORIAL HepG2 Assay for human Liver X Receptor beta (LXRb) (AID 2282981); settings: HepG2 Attagene TRANS GAL4-LXRb reporter, mRNA
Outline: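 Liver-derived HepG2 cells transfected with Gal4-responsive reporters were dosed for 24 h. Activation was scored as rise in reporter mRNA, by RT-PCR and capillary electrophoresis, above DMSO baseline.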

[9] = ATG_M_06_TRANS: Attagene TRANS-FACTORIAL HepG2 Assay for M06 Transcription Factor (Internal Marker) (AID 2282983); settings: HepG2 Attagene TRANS M06 internal marker reporter;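 note: reporter transcript level by RT-PCR then capillary electrophoresis fluorescence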
Outline: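 Human liver HepG2 cells bearing transiently transfected chimeric NR-GAL4 reporter units were treated with chemicals for 24 h. Total RNA was reverse-transcribed, reporter sequences amplified and labelled, then quantified by capillary electrophoresis. Activity was fitted upward relative to DMSO.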

Measured: AC50

Chain of Oxysterols receptor LXR-beta (Homo sapiens) (P55055 whole entry, looked up, the tested form may be a part): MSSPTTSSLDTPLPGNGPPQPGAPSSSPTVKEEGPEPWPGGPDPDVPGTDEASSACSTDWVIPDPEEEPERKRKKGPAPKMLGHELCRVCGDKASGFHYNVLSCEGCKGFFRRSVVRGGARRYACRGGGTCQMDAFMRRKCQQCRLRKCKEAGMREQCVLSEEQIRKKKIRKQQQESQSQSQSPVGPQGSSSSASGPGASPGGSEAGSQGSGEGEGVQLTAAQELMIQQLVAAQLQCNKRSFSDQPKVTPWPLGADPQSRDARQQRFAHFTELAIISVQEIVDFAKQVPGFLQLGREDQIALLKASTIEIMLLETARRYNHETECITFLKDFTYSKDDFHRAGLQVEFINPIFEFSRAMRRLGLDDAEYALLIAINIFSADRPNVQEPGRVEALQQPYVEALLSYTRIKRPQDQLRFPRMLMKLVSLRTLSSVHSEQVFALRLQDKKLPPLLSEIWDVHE
Chain of Hepatocyte nuclear factor 4-alpha (Homo sapiens) (P41235 whole entry, looked up, the tested form may be a part): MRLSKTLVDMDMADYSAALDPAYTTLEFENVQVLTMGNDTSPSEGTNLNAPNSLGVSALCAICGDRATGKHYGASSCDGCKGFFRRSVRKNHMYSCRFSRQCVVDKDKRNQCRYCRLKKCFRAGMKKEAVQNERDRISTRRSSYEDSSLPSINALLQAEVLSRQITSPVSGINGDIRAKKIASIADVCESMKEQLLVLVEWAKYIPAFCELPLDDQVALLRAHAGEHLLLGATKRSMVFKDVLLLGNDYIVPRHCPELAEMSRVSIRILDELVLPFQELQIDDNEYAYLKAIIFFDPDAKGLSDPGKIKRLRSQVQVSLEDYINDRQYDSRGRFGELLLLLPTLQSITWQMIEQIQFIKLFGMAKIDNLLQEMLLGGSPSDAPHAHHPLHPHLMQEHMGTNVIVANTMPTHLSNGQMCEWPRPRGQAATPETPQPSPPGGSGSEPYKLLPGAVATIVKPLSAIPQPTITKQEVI
Chain of Transcriptional activator Myb (Homo sapiens) (P10242 whole entry, looked up): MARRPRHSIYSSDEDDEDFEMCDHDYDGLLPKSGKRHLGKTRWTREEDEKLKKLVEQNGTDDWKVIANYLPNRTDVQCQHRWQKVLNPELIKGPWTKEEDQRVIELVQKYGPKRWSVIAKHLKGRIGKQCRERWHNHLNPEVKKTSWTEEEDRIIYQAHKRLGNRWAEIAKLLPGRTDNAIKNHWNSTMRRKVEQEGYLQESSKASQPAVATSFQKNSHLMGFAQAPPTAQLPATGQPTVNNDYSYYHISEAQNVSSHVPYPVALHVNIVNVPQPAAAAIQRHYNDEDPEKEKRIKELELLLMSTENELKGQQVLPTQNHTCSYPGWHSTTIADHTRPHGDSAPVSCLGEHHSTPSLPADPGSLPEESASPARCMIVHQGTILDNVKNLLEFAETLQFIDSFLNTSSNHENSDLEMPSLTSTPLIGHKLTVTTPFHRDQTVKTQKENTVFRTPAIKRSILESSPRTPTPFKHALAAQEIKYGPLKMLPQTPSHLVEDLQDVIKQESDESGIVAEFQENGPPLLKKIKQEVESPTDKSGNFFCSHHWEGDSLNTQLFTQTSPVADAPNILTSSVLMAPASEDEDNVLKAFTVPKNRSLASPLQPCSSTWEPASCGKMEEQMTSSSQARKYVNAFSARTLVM
Chain of Nuclear respiratory factor 1 (Homo sapiens) (Q16656 whole entry, looked up): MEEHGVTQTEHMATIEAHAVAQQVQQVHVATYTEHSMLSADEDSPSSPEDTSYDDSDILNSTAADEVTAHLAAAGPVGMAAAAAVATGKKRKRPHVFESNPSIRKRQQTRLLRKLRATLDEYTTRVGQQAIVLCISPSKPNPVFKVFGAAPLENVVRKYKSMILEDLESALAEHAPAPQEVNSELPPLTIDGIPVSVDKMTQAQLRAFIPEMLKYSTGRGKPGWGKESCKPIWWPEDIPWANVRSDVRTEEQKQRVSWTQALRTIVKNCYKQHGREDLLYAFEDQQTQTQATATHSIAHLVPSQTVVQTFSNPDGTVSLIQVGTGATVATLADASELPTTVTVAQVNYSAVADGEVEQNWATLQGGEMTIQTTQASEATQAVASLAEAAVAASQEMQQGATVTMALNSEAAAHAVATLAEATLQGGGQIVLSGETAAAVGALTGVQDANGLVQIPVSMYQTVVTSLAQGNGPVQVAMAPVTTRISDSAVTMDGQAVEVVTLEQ
Chain of Oxysterols receptor LXR-alpha (Homo sapiens) (Q13133 whole entry, looked up): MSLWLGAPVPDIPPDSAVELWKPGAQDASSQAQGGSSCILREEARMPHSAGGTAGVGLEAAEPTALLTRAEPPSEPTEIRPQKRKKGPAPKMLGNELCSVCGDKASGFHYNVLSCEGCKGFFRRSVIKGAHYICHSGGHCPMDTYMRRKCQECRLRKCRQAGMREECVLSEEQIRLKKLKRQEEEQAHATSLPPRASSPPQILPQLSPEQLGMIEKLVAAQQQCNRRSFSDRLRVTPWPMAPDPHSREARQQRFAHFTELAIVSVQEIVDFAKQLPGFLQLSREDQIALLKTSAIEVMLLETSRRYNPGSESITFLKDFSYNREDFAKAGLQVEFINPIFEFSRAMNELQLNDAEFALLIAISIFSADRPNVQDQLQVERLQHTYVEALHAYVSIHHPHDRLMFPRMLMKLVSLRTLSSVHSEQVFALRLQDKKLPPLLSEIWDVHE
Chain of Nuclear receptor subfamily 4 group A member 2 (Homo sapiens) (P43354 whole entry, looked up, the tested form may be a part): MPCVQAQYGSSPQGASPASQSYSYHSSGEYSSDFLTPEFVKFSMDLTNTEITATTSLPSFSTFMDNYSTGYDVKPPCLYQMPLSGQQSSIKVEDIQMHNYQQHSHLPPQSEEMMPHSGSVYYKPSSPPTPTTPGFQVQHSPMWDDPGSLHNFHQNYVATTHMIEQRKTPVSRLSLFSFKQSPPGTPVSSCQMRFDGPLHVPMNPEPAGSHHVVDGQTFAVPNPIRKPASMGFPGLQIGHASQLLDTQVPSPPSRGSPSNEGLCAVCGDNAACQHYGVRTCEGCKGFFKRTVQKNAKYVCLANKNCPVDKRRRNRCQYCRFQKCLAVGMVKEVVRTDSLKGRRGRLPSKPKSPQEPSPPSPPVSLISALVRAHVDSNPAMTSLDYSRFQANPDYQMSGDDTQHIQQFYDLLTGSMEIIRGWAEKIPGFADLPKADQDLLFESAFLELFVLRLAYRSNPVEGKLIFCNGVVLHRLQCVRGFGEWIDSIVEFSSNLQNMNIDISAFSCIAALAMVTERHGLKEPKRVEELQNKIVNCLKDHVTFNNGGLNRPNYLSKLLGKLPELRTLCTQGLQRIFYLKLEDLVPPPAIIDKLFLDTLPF

O=C(O)c1cc(I)cc(I)c1I
inactive: [1] | [2] | [3] | [4] | [5]

CCCCCCCCCCBr
not listed: [5] | [8] | [9]
inactive: all other assays above

C[C@]12CC[C@@H](O)C[C@@H]1CC[C@@H]1[C@@H]2CC[C@]2(C)C(=O)CC[C@@H]12
inactive: [1] | [8] | [3] | [4] | [5]

Cc1cc(C(C)(C)c2ccc(O)c(C)c2)ccc1O
active: [7] 69.3 µM | [3] 89.7 µM
not listed: [1]
inactive: all other assays above

COc1ccccc1N
not listed: [8]
inactive: all other assays above

CN(C1CCCCC1)C1CCCCC1
not listed: [7] | [8]
inactive: all other assays above

CCN(CC)C(=O)C(Cl)=C(C)OP(=O)(OC)OC
not listed: [1]
inactive: all other assays above

CCOP(=S)(OCC)Oc1ccc(Cl)cc1Cl
not listed: [8]
inactive: all other assays above

O=C(Cc1ccccc1)OCCc1ccccc1
not listed: [1]
inactive: all other assays above

Cc1cccc(C)c1NC(=O)CN1CCCC1=O
inactive: [1] | [9] | [3] | [5]

Oc1c(Br)cc(Br)cc1Br
not listed: [8]
inactive: all other assays above

CCOC(=O)CC(=O)CCl
not listed: [2] | [8]
inactive: all other assays above

CC1CC(=O)O1 (stereo not given)
not listed: [1]
inactive: all other assays above

CC[N+](CC)(CC)CC
inactive: [1] | [9] | [2] | [3]

CCCSP(=S)(OCC)Oc1ccc(Cl)cc1Cl (stereo not given)
not listed: [6] | [8]
inactive: all other assays above

Nc1cccnc1
not listed: [1]
inactive: all other assays above

Cc1cc(Cl)ccc1N
not listed: [6] | [7] | [8]
inactive: all other assays above

Cc1cc(-c2cc(C)c(N)c(C)c2)cc(C)c1N
inactive: [1] | [2] | [7] | [3] | [5]

CCCCCCCCBr
not listed: [4] | [8] | [9]
inactive: all other assays above

OC[P+](CO)(CO)CO
not listed: [1]
inactive: all other assays above

O=[N+]([O-])c1c2ccccc2cc2ccccc12
not listed: [7] | [8]
inactive: all other assays above

CCOP(=O)(OCC)SCCSCC
not listed: [5] | [6] | [8]
inactive: all other assays above

O=NN1CCCCCCC1
not listed: [1] | [7]
inactive: all other assays above

OC[C@@H](O)[C@H]1O[C@@H]2O[C@H](C(Cl)(Cl)Cl)O[C@@H]2[C@H]1O
not listed: [6] | [8]
inactive: all other assays above

ClCCN1CCOCC1
not listed: [8]
inactive: all other assays above

Brc1ccc(Br)cc1
inactive: [1] | [6] | [3] | [4] | [5]

O=[N+]([O-])c1ccc(Cl)c([N+](=O)[O-])c1
not listed: [6] | [8] | [9]
inactive: all other assays above

O=C(NC(=O)c1c(F)cccc1F)Nc1ccc(Cl)cc1
not listed: [4] | [5] | [8]
inactive: all other assays above

CC1(C)[C@H](/C=C2\CCSC2=O)[C@@H]1C(=O)OCc1coc(Cc2ccccc2)c1
not listed: [5] | [8]
inactive: all other assays above

CCC[CH2][Sn]([CH2]CCC)([CH2]CCC)[CH2]CCC
active: [7] 0.497 µM | [5] 17.3 µM
inactive: [1] | [8] | [3]

c1ccc2sc(SNC3CCCCC3)nc2c1
not listed: [6] | [8] | [9]
inactive: all other assays above

O=[N+]([O-])c1ccccc1O
not listed: [8]
inactive: all other assays above

CC(C=O)Cc1ccc2c(c1)OCO2 (stereo not given)
not listed: [2] | [8]
inactive: all other assays above

N#Cc1ccncc1
not listed: [1]
inactive: all other assays above

COc1ccc([N+](=O)[O-])cc1O
inactive: [1] | [9] | [2] | [3] | [4]

COCCl
not listed: [6] | [7] | [8]
inactive: all other assays above

Clc1cccc(Cl)c1Cl
not listed: [1] | [2] | [7]
inactive: all other assays above

CCCCC(CC)COC(=O)Cl (stereo not given)
not listed: [1] | [5] | [8]
inactive: all other assays above

O=C(NC(=O)c1c(F)cccc1F)Nc1cc(Cl)c(F)c(Cl)c1F
not listed: [1] | [7] | [8]
inactive: all other assays above

Clc1cnc(Oc2ccc(Oc3ncc(Cl)cc3Cl)cc2)c(Cl)c1
not listed: [1] | [2] | [9]
inactive: all other assays above

CC(C)N(C(=O)CCl)c1ccccc1
active: [7] 149 µM | [3] 8.16 µM | [4] 49.1 µM
inactive: [8] | [9] | [2]

[F][Sn]([c]1ccccc1)([c]1ccccc1)[c]1ccccc1
active: [7] 0.00363 µM | [3] 2.24 µM | [4] 0.294 µM | [5] 0.312 µM
inactive: [8] | [6] | [2]

Oc1cc(Cl)c(Cl)cc1Cl
active: [5] 66.4 µM
inactive: [8] | [9] | [2] | [3] | [4]

CCCCOP(=O)(CCCC)OCCCC
not listed: [1] | [7] | [8]
inactive: all other assays above

C=CCN=C=S
inactive: [8] | [2] | [3] | [4] | [5]

CC(C)[C@H](C(=O)OC(C#N)c1cccc(Oc2ccccc2)c1)c1ccc(OC(F)F)cc1 (stereo not given in full)
not listed: [1] | [8]
inactive: all other assays above

Nc1nc(N)nc(Cl)n1
inactive: [8] | [6] | [2] | [3] | [4]

Nc1ccc(-c2ccccc2)cc1
not listed: [1] | [6]
inactive: all other assays above

c1cc[c]([Sb]([c]2ccccc2)[c]2ccccc2)cc1
inactive: [6] | [9] | [2] | [3] | [5]
active: [7] 17.5 µM

CCCCN(CCCC)C(=S)S
active: [3] 100 µM | [4] 152 µM
inactive: [8] | [9] | [5]

[Cl][Sn]([c]1ccccc1)([c]1ccccc1)[c]1ccccc1
inactive: [8] | [9]
active: [6] 0.228 µM | [7] 0.00688 µM | [3] 1.53 µM | [4] 0.216 µM | [5] 0.228 µM
